Screening results: PubChem, National Center for Advancing Translational Sciences (NCATS)
HEK293 tox: HEK 293 cell cytotoxicity; HEK 293 viability, ATP luminescence (CellTiter-Glo), 48-72 h; Potency, µM (titrated, usually from 115 µM), for inactives: top-dose activity change, negative = cytotoxicity, actives largely listed as inhibitors; actives 6.6% (n = 94,000); further: nearly all actives have a fitted effect of over 60% in size
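Viability of HEK 293 cells, plated at 250 cells/well, was judged by cellular ATP after compound treatment for 48 or 72 hr. Luminescence was imaged 10 min after CellTiter-Glo addition at room temperature.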
NIH3T3 tox: cytotoxic compounds in NIH 3T3 cells; actives 4.3% (n = 94,000); Potency, µM (series often up to 96.7 µM), inactives show at the highest dose activity change, negative = cytotoxicity, actives largely listed as inhibitors; NIH 3T3 viability, CellTiter-Glo ATP luminescence, 48-72 h; further: nearly all actives have a fitted effect of over 55% in size
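ATP-dependent luminescence (CellTiter-Glo) served as the viability signal for NIH 3T3 cells treated with compound for 48 or 72 hr at 37 °C.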
FLuc inh: inhibitors of firefly (Photinus pyralis) luciferase; purified P. pyralis luciferase, luminescence, biochemical; Potency, µM (top dose mostly 115 µM), most hits filed as inhibitors; actives 2.5% (n = 76,000); AID 1347043; further: nearly all actives have a fitted effect of over 65% in size
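Luminescence read by CCD imager after adding enzyme (10nM final) to wells holding compound, titrated in qHTS. Substrates 10uM each D-luciferin and ATP; buffer 50mM Tris acetate pH 7.5, 10mM Mg acetate, Tween-20, BSA.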
hNpr1 antagonist: blocks ANP-stimulated signaling of human Npr1 receptor; P16066; HEK293 hNpr1 GloSensor cGMP, ANP-stimulated luminescence; Potency, µM (series often up to 46.3 µM), without a hit: at the top dose activity change, negative = inhibition, hits mostly inhibitors; actives 1.6% (n = 76,000); AID 1347048; calls by dose curve; further: nearly all actives have a fitted effect of over 60% in size
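HEK293 cells stably expressing human Npr1 and cGMP GloSensor pGS-40F, loaded 2 h with 2% GloSensor reagent, given compound 30 min at room temperature. Luminescence read before and 20 min after 0.1 nM hNppA.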
Active calls of the source: *; i = inactive; ? = inconclusive; / = not tested or not shown; [ ] = remark or other dose. Shown are actives, neighbours in structure and some others; about 11% of the full set was active somewhere. Unless noted, the call rests on the fitted dose curve; in most records, active means well fitted curve in the direction sought with a large enough effect; inconclusive means small, poorly fitted or top-dose-only effect, or another doubt; inactive means no such curve, though single readings can be large; an effect the other way counts as inactive or inconclusive. On the % scale 0 is the no-effect control and ±100 the full control effect; potency means the concentration at half of the fitted maximal effect.

SMILES	HEK293 tox	NIH3T3 tox	FLuc inh	hNpr1 antagonist
Cc1nn(-c2ccc(C(C)C)cc2)c(C)c1[C@@H]1C=C[C@@H](NC(=O)NC2CCCCC2)C1	?	?	7.9µM*	?
Cc1ccc(-n2c(C3CCN(C(=O)COc4ccc(Cl)cc4C)CC3)n[nH]c2=O)cc1	?	-78%	i	18%
CN1C(=O)CCC2(CNC(=O)c3cccc4nccnc34)CCCC=C12 (stereo not given)	79µM*	?	i	3%
CCOc1ccc(C(=O)NC2CCN(c3cnn(CCOC)c(=O)c3)CC2)cc1	-23%	-21%	i	-14%
CC(C)C(=O)N1[C@@H]2CC[C@H]1CC(NC(=O)c1ccc(F)cc1)C2 (stereo not given in full)	i	-9%	/	/
CC(=O)Nc1cccc(-c2nc(-c3c(C)noc3C)cc3c2cc(-c2ccccc2)n3C)c1	?	11µM*	i	-30%[70.6 µM]
NCc1ccc(-c2ccc(OC(F)(F)F)cc2)cc1	25µM*	25µM*	/	/
COCCCNC(=O)CC1=C2CCCCC2N(Cc2ccc(F)cc2)C1=O (stereo not given)	1%	-12%	/	/
Cc1ccc(C)c(NC(=O)Cn2c(N3CCC(C)CC3)nc(C)cc2=O)c1	28µM*	?	i	-17%
CC(=O)c1cccc(NC(=O)O[C@@H]2CO[C@H]3[C@@H]2OC[C@@H]3Nc2nccc(-c3cccc(F)c3)n2)c1	35µM*	?	?	?
CN(C)C(=O)N1CCCC(C(=O)N2CCC3(CC2)CC(=O)Nc2ccccc2O3)C1 (stereo not given)	2%	-15%	/	/
COc1ccc(-c2noc(-c3cccn3CC(=O)N3CCN(c4ccccc4OC)CC3)n2)cc1F	?	?	?	-15%
CN1CC(=O)N(c2ccccc2F)Cc2c(NCCc3ccc(Cl)cc3)ncnc21	45µM*	40µM*	i	-15%
COc1cccc(N2CC(C(=O)N3CCC(C(=O)N4CCOCC4)C3)NC2=O)c1 (stereo not given)	-3%	-9%	i	22%
Cc1cc(C)c2c(CC(=O)N[C@@H]3CCOC[C@H]3Oc3ccccn3)coc2c1	50µM*	?	i	4%
O=C(Nc1ccc2c(c1)OCCO2)N1CCCC1c1nncn1C1CCCC1 (stereo not given)	1%	-9%	/	/
COc1ccccc1CN1CC[C@H](c2nc3ccc(C(F)(F)F)cc3[nH]2)C1	32µM*	28µM*	i	1%[70.6 µM]
COc1ccc(Cl)cc1-c1ccc2c(c1)C(=O)N1C[C@H](O)C[C@H]1C(=O)N2	?	?	i	3%[70.6 µM]
Cc1cc(Cl)ccc1-c1ccc(C=O)cc1	-20%[172 µM]	?	/	/
O=C1COc2ccc(OCc3cncs3)nc2CN1Cc1ccc(F)cc1	112µM*	?	i	-23%[70.6 µM]
C[S+](=O)([O-])CCn1ncc2cc(OCc3cccc(-c4ccccc4F)c3)ccc21	50µM*	?	16µM*	?
COc1ccc(CN2CCc3nc(C(=O)Nc4cccnc4)oc3CC2)cc1OC	?	?	i	-17%[70.6 µM]
COc1ccccc1CCC(=O)N1CCC2(CC1)NC(=O)N(c1ccccc1)N2	?	?	i	-8%
COCCCNC(=O)c1ccc2oc(-c3ccncc3Cl)nc2c1	?	-30%	/	/
O=c1n(-c2ccncc2)nc2n1CCN(Cc1cccc3ccccc13)C2	45µM*	?	i	?
SMILES	HEK293 tox	NIH3T3 tox	FLuc inh	hNpr1 antagonist
CC(C)OC(C)C(=O)N1CCc2onc(-c3ccc(C(F)(F)F)cc3)c2C1 (stereo not given)	28µM*	?	i	-28%
O=C(c1cc(F)ccc1F)N1CCC2(CC1)NC(=O)N(Cc1ccccc1)C2=O	-28%	-13%	i	2%
Cc1nn2c(c1-c1ccccc1OCc1ccccc1)N(Cc1cccc(O)c1)CCC2	28µM*	25µM*	i	?
CCCNC(=O)N1CC(Oc2cccc(-c3nc(-c4ccccc4)no3)c2)C1	28µM*	-23%	i	-2%
O=C(c1cc2n(n1)CC(c1ccc(Cl)cc1)OC2)N1CCN(c2ccc(F)cc2)CC1 (stereo not given)	40µM*	?	i	?
Cc1ccc(C2Cn3nnc(C(=O)N4CCN(C(=O)c5ccc(Cl)cc5)CC4)c3CO2)cc1 (stereo not given)	-6%	-7%	i	-4%
O=C(NCCc1ccc(F)cc1)C1CCCN(Cc2cccc(-c3ccc(F)cc3F)c2)C1 (stereo not given)	40µM*	?	/	/
CN1CC(C(=O)NCc2cccc(Cl)c2)NC1=O (stereo not given)	-5%[172 µM]	-11%[138 µM]	/	/
O=C(NCc1ccccc1Cl)C1CCN(C(=O)c2ccc(-c3cncnc3)cc2)CC1	?	-28%	/	/
COc1cc(NC(=O)c2cc3c(N4CCSCC4)nc(C)cn3n2)cc(OC)c1OC	35µM*	?	i	-25%
CCOc1ccccc1NC(=O)NCCn1c(C)cnc1C1CC1	i	4%	/	/
Cc1cccc(N2Cc3c(NCCCc4ccccc4)ncnc3N(C)CC2=O)c1	?	45µM*	/	/
O=C(Cc1cccc(Cl)c1)N1CCCC1C(=O)N1CCCC1c1nc2ccncc2[nH]1 (stereo not given)	i	0%	/	/
c1ccc(Nc2cc3c(cn2)CN(Cc2cccs2)CCN3)cc1	50µM*	50µM*	?	-19%[70.6 µM]
Cc1nc(CN2Cc3nc(OCc4ccc(F)cc4)ccc3OCC2=O)cs1	71µM*	?	i	?
O=C(c1cnc2n[nH]c(-c3ccccc3)c2n1)N1CCN(c2ccccn2)CC1	71µM*	?	i	-13%[70.6 µM]
CCCCc1cc(C[C@H]2CNCC[C@H]2CC(=O)NC2CCCCC2)no1	?	?	i	2%[70.6 µM]
Cn1ccc(Nc2nccc3c(=O)cc(-c4cccnc4)oc23)n1	-6%[172 µM]	40µM*	i	-2%[70.6 µM]
Cc1ccc([S+](=O)([O-])N2CCCC(C(=O)N3CCC(c4nc5ccncc5[nH]4)C3)C2)cc1 (stereo not given)	0%	-19%	/	/
Cc1ccc(CNC(=O)c2ccc(NC(=O)c3cc4c(=O)[nH]c(C)cn4n3)cc2)cc1	?	-4%	11µM*	6%
Cc1cccc(C)c1-c1nnc2ccc(C(=O)NCc3cccs3)cn12	?	-21%	/	/
O=C(NCc1nnc2ccc(-c3ccccc3)nn12)c1cc(F)ccc1Cl	40µM*	?	i	2%
c1cc(-c2cc3c(ccn3Cc3ccncc3)c(N3CCOCC3)n2)c2[nH]ncc2c1	89µM*	?	i	-13%[70.6 µM]
O=C(CC(c1cccc([N+](=O)[O-])c1)c1c[nH]c2ccccc12)NCc1ccccc1 (stereo not given)	?	?	i	-14%
